According to PubChem BioAssay AID743365 (National Center for Advancing Translational Sciences (NCATS), 2014):
Square brackets hold non-standard residues; d marks the D form. Peptide text beside a SMILES is read from it. Orn = NCCC[C@H](N)C(=O)O

Experiment: qHTS profiling of inhibitors of Plasmodium falciparum (DD2) proliferation (acoustic dispense)
Details: P. falciparum Dd2 in erythrocytes, SYBR Green DNA, 72 h; at 49.8 µM (top of the series) unless noted
Excerpt: Plasmodium falciparum is a virulent malarial parasite that kills 1-2 million people worldwide each year. Transmitted by mosquitoes, the sporozoite form of the parasite enters the blood stream to infect hepatocytes, where they become merozoites that infect red blood cells (erythrocytes). Within erythrocytes, merozoites begin a […] cycle of growth and division, after which the parasite is released to infect new red blood cells. Gametocytes, which form within erythrocytes as well, circulate in the bloodstream and are ingested by the mosquito, thereby completing the life cycle. To profile malarial isolates for differential chemical responses and to identify inhibitors of malarial growth, an assay that measures P. falciparum growth and replication within erythrocytes was employed. This assay uses a DNA binding fluorescent dye (SYBR Green) to detect parasite DNA following cell lysis. Because mature erythrocytes lack DNA, only Plasmodium-derived DNA is detected.
The SYBR Green viability assay was adapted from a method described previously (Plouffe et al., 2008). For screening 3 ul culture medium was dispensed into 1536 well black clear bottom plates (Aurora Biotechnologies) using a Multidrop Combi (Thermo Fisher Scientific Inc.), 23 nL of compounds in DMSO were added by an acoustic dispenser (EDC Biosystems), and 5 ul of erythrocytes infected with P. falciparum (0.3% parasitemia, 2.5% hematocrit final concentration) were added. The plates were incubated at 37 C in a humidified incubator in 5% CO2 for 72 h, and 2 ul lysis buffer (20 mM Tris HCl, 10 mM EDTA, 0.16% saponin, 1.6% triton X, 10X SYBR Green I supplied as 10,000X […] by Invitrogen) was added to each well. The plates were mixed for 25 sec with gentle shaking and incubated overnight at room temperature in the dark. The following morning, fluorescence intensity at 485(14) nm excitation and 535(25) nm emission wavelengths was measured on an EnVision (Perkin Elmer) plate reader. Plate reads were normalized relative to the control inhibitor (0.29 uM artemisinin) and vehicle (DMSO) wells present on each plate and then corrected by an algorithm using vehicle-only control plates at the beginning and end of the compound plate stack.

| SMILES | parasite growth, lower = inhibition |
| --- | --- |
| CC(C)C[C@@H]1NC(=O)[C@H](CCCN)NC(=O)[C@H](C(C)C)NC(=O)[C@@H]2CCCN2C(=O)[C@@H](Cc2ccccc2)NC(=O)[C@H](CC(C)C)NC(=O)[C@H](CCCN)NC(=O)[C@H](C(C)C)NC(=O)[C@@H]2CCCN2C(=O)[C@@H](Cc2ccccc2)NC1=O (cyclo(V[Orn]L[dF]PV[Orn]L[dF]P)) | 0.52% |
| CSc1cccc(Nc2ncc3cc(-c4c(Cl)cccc4Cl)c(=O)n(C)c3n2)c1 | 3.85% |
| C[C@H](Cn1cnc2c(N)ncnc21)OCP(=O)(O)O | 98% |
| c1cncc(CN2CCC(n3ncc4c(N5CCOCC5)nc(-c5ccc6[nH]ccc6c5)nc43)CC2)c1 | 0.462% |
| O=C1C(=O)c2ccccc2C(O)=C1C1CCC(c2ccc(Cl)cc2)CC1 (stereo not given) | 3.04% |
| COCCn1c2c([n+](Cc3cnccn3)c1C)C(=O)c1ccccc1C2=O | -0.378% |
| COc1ccc2cc3[n+](cc2c1OC)CCc1cc2c(cc1-3)OCO2 | -0.889% |
| CN(C)c1ccc2nc3ccc(=[N+](C)C)cc-3sc2c1 | 11.8% |
| CCCCCCOC(=O)C1(O)CC2OC1(C)n1c3ccccc3c3c4c(c5c6ccccc6n2c5c31)C(=O)NC4 (stereo not given) | 89.2% [at 1.88 µM] |
| COC(=O)[C@]12CCC(C)(C)C[C@@H]1[C@@H]1C(=O)C=C3[C@@]4(C)C=C(C#N)C(=O)C(C)(C)[C@@H]4CC[C@@]3(C)[C@]1(C)CC2 | 23.1% |
| CC(C)[C@H](C(=O)Nc1ccc(C(=O)NO)cc1)c1ccccc1 | 0.408% |
| CC1(C)N=C(N)N=C(N)N1c1ccc(Cl)cc1 | 3.98% |
| C[C@H]1Cc2c([nH]c3cc(Cl)c(F)cc23)[C@@]2(N1)C(=O)Nc1ccc(Cl)cc12 | -0.794% |
| C[C@H]1[C@@H](OC(=O)CCC(=O)O)O[C@@H]2O[C@@]3(C)CC[C@@H]4[C@H](C)CC[C@@H]1[C@@]24OO3 | -0.775% |
| CO[C@H]1O[C@@H]2O[C@@]3(C)CC[C@@H]4[C@@H](C)CC[C@@H]([C@H]1C)[C@@]24OO3 | -0.475% |
| CCn1nnc2c(N3CCOCC3)nc(-c3ccc(NC(=O)Nc4ccc(C(=O)N5CCN(C)CC5)cc4)cc3)nc21 | 2.15% |
| CC[C@@]1(O)C[C@H](O[C@H]2C[C@H](N(C)C)[C@H](O[C@H]3C[C@H](O)[C@H](O[C@H]4CCC(=O)[C@H](C)O4)[C@H](C)O3)[C@H](C)O2)c2c(cc3c(c2O)C(=O)c2c(O)cccc2C3=O)[C@@H]1C(=O)OC | -1.21% |
| C=CCNC1=C2C[C@@H](C)C[C@H](OC)[C@@H](O)[C@@H](C)C=C(C)[C@H](OC(N)=O)[C@@H](OC)C=CC=C(C)C(=O)NC(=CC1=O)C2=O | 0.49% |
| CCC[C@H](Nc1nc(-c2ccc(NC(=O)NCC)c(OC)c2)ncc1C)c1cccnc1 | 1.45% |
| O=C1NC(=O)C(=Cc2ccc3nccc(-c4ccncc4)c3c2)S1 | 0.455% |

| SMILES | parasite growth, lower = inhibition |
| --- | --- |
| O=C(Nc1ccc([N+](=O)[O-])cc1Cl)c1cc(Cl)ccc1O | 87.9% |
| CC1(CN2CCC(n3c(=O)[nH]c4ccccc43)CC2)OCc2ccccc2-n2cccc21 (stereo not given) | 12.6% |
| COc1ccc(-c2nc(N3CCOCC3)c3sc(CN(C)c4ncc(C(=O)NO)cn4)cc3n2)cn1 | 0.651% |
| COc1cc(C)c2c(Oc3cccc(C(F)(F)F)c3)c(OC)cc(NCCCC(C)N)c2n1 (stereo not given) | -0.465% |
| CCc1nc(N)nc(N)c1-c1ccc(Cl)cc1 | 79.6% |
| CO[C@H]1C=CO[C@@]2(C)Oc3c(C)c(O)c4c(O)c(c(C=NN5CCN(C)CC5)c(O)c4c3C2=O)NC(=O)C(C)=CC=C[C@H](C)[C@H](O)[C@@H](C)[C@@H](O)[C@@H](C)[C@H](OC(C)=O)[C@H]1C | -0.189% [at 16.5 µM] |
| C1CCC(C(CC2CCCCN2)C2CCCCC2)CC1 (stereo not given) | 0.0319% |
| CN(Cc1cnc2nc(N)nc(N)c2n1)c1ccc(C(=O)N[C@@H](CCC(=O)O)C(=O)O)cc1 | -0.378% |
| CN(C)c1ccc(C(=C2C=CC(=[N+](C)C)C=C2)c2ccc(N(C)C)cc2)cc1 | 96.3% |
| CC(C)n1nc(-c2ccc3oc(N)nc3c2)c2c(N)ncnc21 | -0.0305% |
| NC(=NCCCCCCN=C(N)N=C(N)Nc1ccc(Cl)cc1)N=C(N)Nc1ccc(Cl)cc1 | 3.29% |
| COC(=O)c1ccc2c(C(=Nc3ccc(N(C)C(=O)CN4CCN(C)CC4)cc3)c3ccccc3)c(O)[nH]c2c1 | 14.8% |
| CCN(CC)CCCC(C)Nc1ccnc2cc(Cl)ccc12 (stereo not given) | -0.356% |
| COc1ncnc(NS(=O)(=O)c2ccc(N)cc2)c1OC | 114% |
| C=C[C@@H]1CN2CCC1C[C@@H]2C(O)c1ccnc2ccc(OC)cc12 (stereo not given in full) | 1.83% |
| CCS(=O)(=O)Nc1ccc2[nH]c(O)c(C(=Nc3ccc(CN4CCCCC4)cc3)c3ccccc3)c2c1 | -0.594% |
| CS[C@H]1SC[C@@H]2C(=O)N(C)[C@H](C(C)C)C(=O)OC[C@H](NC(=O)c3cnc4ccccc4n3)C(=O)N[C@H](C)C(=O)N(C)[C@@H]1C(=O)N(C)[C@H](C(C)C)C(=O)OC[C@H](NC(=O)c1cnc3ccccc3n1)C(=O)N[C@H](C)C(=O)N2C | 0.25% |
| CCN[C@H]1C[C@H](C)S(=O)(=O)c2sc(S(N)(=O)=O)cc21 | 0.306% |
| CCN(CC)CCNC(=O)c1c(C)[nH]c(C=C2C(=O)Nc3ccc(F)cc32)c1C | -0.534% [at 100 µM] |
| CCCC[C@@H]1C[C@@H](C(=O)NC([C@H](C)Cl)[C@H]2O[C@H](S)[C@H](O)[C@@H](O)[C@@H]2O)N(C)C1 (stereo not given in full) | 20.5% |
